Experiment [1] in a line: S16 Schwann cell viability assay (CellTiter-Glo assay) (AID 624031).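 Also: native untransfected S16 rat Schwann cells; nearly all actives have a fitted effect of over 70% in size.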 An outline of the steps: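 Parental S16 cells, 24 h compound, 37 °C. ATP-luminescence viability; DMSO = 0% activity, empty wells as reference; curves classified by fit quality and efficacy.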
Background: ATP-based viability assays read luminescence as a measure of living cells.

For experiment [2], the system named is ATS189. Nature of the experiment: qHTS profiling for inhibitors of Plasmodium falciparum proliferation (AID 504749). Also: nearly all actives have a fitted effect of over 60% in size. Also: potency is read from the fitted curve at half-maximal effect. The settings on record: P. falciparum in erythrocytes, SYBR Green DNA, 72 h; series mostly up to 12.8 µM. In outline: (§1)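 Infected RBCs, 0.3% parasitemia/2.5% Hct final; cpd 72 h, 37 C, 5% CO2; lysis buffer with saponin/triton/SYBR Green I, o/n RT dark; FI 485/535; norm. to artemisinin (0.29 uM) and DMSO.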
(In general: Quantitative high-throughput screening tests each substance at several concentrations.)

In experiment [3] the test system is CP191. Described as above. The settings on record: P. falciparum in erythrocytes, SYBR Green DNA, 72 h; series mostly up to 12.8 µM. In outline: as §1
The subject of experiment [4] is CP247. The experiment is described as above. The settings on record: P. falciparum in erythrocytes, SYBR Green DNA, 72 h; series mostly up to 12.8 µM. An outline of the steps: as §1
Experiment [5] concerns CP250. The experiment is described as above. The settings on record: P. falciparum in erythrocytes, SYBR Green DNA, 72 h; series mostly up to 12.8 µM. An outline of the steps: as §1
The subject of experiment [6] is CP256. The description is as above. The settings on record: P. falciparum in erythrocytes, SYBR Green DNA, 72 h; series mostly up to 12.8 µM. In outline:
as §1

In experiment [7] the test system is CP262. Described as above. The settings on record: P. falciparum in erythrocytes, SYBR Green DNA, 72 h; series mostly up to 12.8 µM. An outline of the steps: as §1
Experiment [8] deals with CP265. The description is as above. The settings on record: P. falciparum in erythrocytes, SYBR Green DNA, 72 h; series mostly up to 12.8 µM. In outline: as §1
In experiment [9] the test system is CP325. The experiment is described as above. The settings on record: P. falciparum in erythrocytes, SYBR Green DNA, 72 h; series mostly up to 12.8 µM. In outline: as §1
Experiment [10] concerns Dd2. The experiment is described as above. The settings on record: P. falciparum in erythrocytes, SYBR Green DNA, 72 h; series mostly up to 12.8 µM. An outline of the steps: as §1
The subject of experiment [11] is JCK. The description is as above. The settings on record: P. falciparum in erythrocytes, SYBR Green DNA, 72 h; series mostly up to 12.8 µM. In outline:
as §1

Experiment [12] relates to N140. The experiment is described as above. The settings on record: P. falciparum in erythrocytes, SYBR Green DNA, 72 h; series mostly up to 12.8 µM. In outline:
as §1

In experiment [13] the test system is PC15. Described as above. The settings on record: P. falciparum in erythrocytes, SYBR Green DNA, 72 h; series mostly up to 12.8 µM. In outline: as §1
Experiment [14] concerns PC49. The description is as above. The settings on record: P. falciparum in erythrocytes, SYBR Green DNA, 72 h; series mostly up to 12.8 µM. In outline:
as §1

Experiment [15] has as its system SC27B. The description is as above. The settings on record: P. falciparum in erythrocytes, SYBR Green DNA, 72 h; series mostly up to 12.8 µM. An outline of the steps:
as §1

Experiment [16] relates to TAB113. The experiment is described as above. The settings on record: P. falciparum in erythrocytes, SYBR Green DNA, 72 h; series mostly up to 12.8 µM. An outline of the steps: as §1
Experiment [17] relates to CP185. Described as above. The settings on record: P. falciparum in erythrocytes, SYBR Green DNA, 72 h; series mostly up to 12.8 µM. In outline: as §1
The test system of experiment [18] is CP192. The experiment is described as above. The settings on record: P. falciparum in erythrocytes, SYBR Green DNA, 72 h; series mostly up to 28.7 µM. An outline of the steps: as §1
Experiment [19] has as its system CP201. Described as above. The settings on record: P. falciparum in erythrocytes, SYBR Green DNA, 72 h; series mostly up to 12.8 µM. An outline of the steps: as §1
Experiment [20] deals with CP329. The description is as above. The settings on record: P. falciparum in erythrocytes, SYBR Green DNA, 72 h; series mostly up to 12.8 µM. An outline of the steps:
as §1

Inconclusive results are not listed. The source made the active and inactive calls. Calls follow the shape of the dose curve; as a rule, active = well fitted curve in the direction sought with a large enough effect; inconclusive = small, poorly fitted or top-dose-only effect, or another doubt; inactive = no such curve, though single readings can be large; an effect the other way counts as inactive or inconclusive.

With `NC(=O)c1cc[n+](CC2=C(C(=O)O)N3C(=O)[C@@H](NC(=O)[C@H](c4ccccc4)S(=O)(=O)[O-])[C@@H]3SC2)cc1`, the Potency entry in experiment [1] and in experiment [7] was “inactive” throughout. Besides, the Potency in experiment [2] is 1580 nM (active); in experiment [3] it was 1410 nM (active); in experiment [4], 3550 nM (active); in experiment [5], 3980 nM (active); in experiment [6], 3550 nM (active); in experiment [8] it was 1410 nM (active). The Potency in experiment [9] was 4550 nM (active); in experiment [10], 1260 nM (active); in experiment [11], 4470 nM (active); in experiment [12], 1410 nM (active); in experiment [13], 1000 nM (active); in [14], 3160 nM (active). The Potency in [15] is 2510 nM (active); in experiment [16], 1780 nM (active).
With `CCn1cc(C(=O)O)c(=O)c2cc(F)c(N3CCN[C@@H](C)C3)c(F)c21`, the Potency entry in experiment [1], in experiment [2], in [17], in experiment [3], in [18] and in experiment [19] was “inactive” in each case. Also, the Potency result in experiment [4], in experiment [5], in [6], in [7], in [8] and in experiment [20] was “inactive” each time. For the same compound, the Potency result in [10], in [12], in [13], in [14] and in [15] was “inactive” throughout.
`CCCN[C@@H](C)C(=O)Nc1c(C)csc1C(=O)OC`: the Potency result in [1], in experiment [2], in [17], in [3], in experiment [18] and in experiment [19] was “inactive” throughout. Also, the Potency result in experiment [4], in [5], in experiment [6], in experiment [7], in experiment [8] and in experiment [9] was “inactive” each time. The Potency entry in experiment [20], in experiment [10], in experiment [11], in experiment [12], in [13] and in experiment [14] was “inactive” throughout. Also, the Potency entry in experiment [15] and in experiment [16] was “inactive” in each case.
Regarding `NC(=O)OC[C@H](O)COc1ccc(Cl)cc1`, the Potency entry in [1], in [2], in experiment [17], in experiment [3], in [18] and in [19] was “inactive” throughout. The Potency result in experiment [4], in [5], in [6], in experiment [7], in experiment [8] and in experiment [9] was “inactive” throughout. Also, the Potency entry in experiment [20], in experiment [10], in experiment [11], in experiment [12], in experiment [13] and in experiment [14] was “inactive” throughout. In addition, the Potency entry in experiment [15] and in [16] was “inactive” each time.
For the compound `COc1ccccc1OC[C@H](O)COC(N)=O`, the Potency result in [1], in experiment [2], in [17], in [3], in experiment [18] and in experiment [19] was “inactive” throughout. Also, the Potency result in [4], in [5], in [6], in experiment [7], in experiment [8] and in [9] was “inactive” throughout. For the same compound, the Potency result in experiment [20], in experiment [10], in experiment [11], in [12], in experiment [13] and in experiment [14] was “inactive” in each case. Further, the Potency result in experiment [15] and in experiment [16] was “inactive” throughout.
Regarding `C[C@@H](C(=O)O)c1cccc(C(=O)c2ccccc2)c1`, in experiment [1], the Potency result is “inactive”.
With `CO/N=C(\C(=O)N[C@@H]1C(=O)N2C(C(=O)O)=C(COC(C)=O)CS[C@@H]12)c1csc(N)n1`, the Potency result in [1], in [2], in experiment [17], in experiment [3], in experiment [18] and in experiment [19] was “inactive” in each case. Besides, the Potency entry in experiment [4], in [5], in experiment [6], in experiment [7], in experiment [8] and in experiment [9] was “inactive” in each case. For the same compound, the Potency result in [20], in experiment [10], in [11], in [12], in experiment [13] and in [14] was “inactive” in each case. For the same compound, the Potency result in [15] and in experiment [16] was “inactive” each time.
On to `CCC[C@H]1C(=O)N2C(N(C)C)=Nc3ccc(C)cc3N2C1=O`, for which the Potency entry in experiment [1], in [2], in [17], in experiment [3], in experiment [18] and in [19] was “inactive” throughout. Further, the Potency result in experiment [4], in [5], in [6], in experiment [7], in experiment [8] and in [9] was “inactive” in each case. Moreover, the Potency entry in experiment [20], in experiment [10], in experiment [11], in experiment [12], in [13] and in [14] was “inactive” in each case. The Potency entry in experiment [15] and in experiment [16] was “inactive” throughout.
On to `CCN(CC)CCC[C@H](C)Nc1c2ccc(Cl)cc2nc2ccc(OC)cc12`, for which, in [1], the Potency entry is “inactive”. Moreover, the Potency in experiment [2] is 891 nM (active); in experiment [17], 708 nM (active); in experiment [3], 398 nM (active); in experiment [18], 478 nM (active); in experiment [19], 1200 nM (active); in experiment [4], 1120 nM (active). Besides, the Potency in [5] is 447 nM (active); in experiment [6] it was 631 nM (active); in experiment [7], 426 nM (active); in experiment [8], 891 nM (active); in [9], 426 nM (active); in experiment [20], 1200 nM (active). For the same compound, the Potency in experiment [10] was 447 nM (active); in [11] it was 3160 nM (active); in experiment [12], 891 nM (active); in experiment [13] it was 447 nM (active); in experiment [14] it was 1580 nM (active); in [15], 1260 nM (active). In addition, the Potency in experiment [16] was 891 nM (active).
Consider `COc1c(O)cc2c(c1O)[C@@H]1O[C@@H](CO)[C@@H](O)[C@@H](O)[C@@H]1OC2=O`, for which the Potency entry in [1], in [2], in experiment [17], in experiment [3], in experiment [18] and in [19] was “inactive” in each case. In addition, the Potency result in experiment [4], in experiment [5], in [6], in experiment [7], in experiment [8] and in [9] was “inactive” in each case. Further, the Potency entry in [20], in [10], in experiment [11], in experiment [12], in experiment [13] and in experiment [14] was “inactive” throughout. In addition, the Potency result in experiment [15] and in experiment [16] was “inactive” each time.
`CC(=O)O[C@@H](C)C[N+](C)(C)C`: the Potency result in experiment [1], in [2], in experiment [17], in [3], in experiment [18] and in [19] was “inactive” throughout. Moreover, the Potency entry in [4], in experiment [5], in experiment [6], in [7], in experiment [8] and in experiment [9] was “inactive” throughout. The Potency result in experiment [20], in experiment [10], in [11], in experiment [12], in experiment [13] and in [14] was “inactive” throughout. Further, the Potency result in [15] and in experiment [16] was “inactive” throughout.
`C[n+]1ccccc1/C=N\O`: the Potency result in experiment [1], in experiment [2], in experiment [17], in [3], in experiment [18] and in experiment [19] was “inactive” each time. Further, the Potency entry in experiment [4], in experiment [5], in experiment [6], in experiment [7], in experiment [8] and in experiment [9] was “inactive” throughout. In addition, the Potency entry in [20], in experiment [10], in experiment [11], in experiment [12], in experiment [13] and in [14] was “inactive” throughout. Further, the Potency result in experiment [15] and in [16] was “inactive” in each case.

The values above are taken from PubChem BioAssay (NCATS).
